The whole screen tested about 5,500 compounds, of which about 2,000 (36%) were called active. Another 18% or so got no clear call; they are omitted. No stated cut-off is given here; in the data, active means normalized growth mostly below about 0.91 (no sharp cut-off); inconclusive means no clear call, values can overlap the other calls; inactive means mostly above about 0.92. Some of the results follow.
Experiment: chemical genetic growth profiling, strain panel (AID 1159580);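 further: tested at 20 µM; growth read once vehicle control cultures reached saturation at 30 °C; 1 = growth at the plate median or of vehicle wells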
Conditions: S. cerevisiae deletion strains, growth OD
[1] = locus YAL013W, strain DEP1, stronger effect = lower value
[2] = locus YDR150W, strain NUM1, stronger effect = lower value
[3] = locus YJR075W, strain HOC1, stronger effect = lower value
[4] = locus YAR019C, strain CDC15, stronger effect = lower value
[5] = locus YBL105C, strain PKC1, stronger effect = lower value
[6] = locus YBR135W, strain CKS1, stronger effect = lower value
[7] = locus YBR136W, strain MEC1, stronger effect = lower value
[8] = locus YBR160W, strain CDC28, stronger effect = lower value
[9] = locus YDL017W, strain CDC7, stronger effect = lower value
[10] = locus YDL028C, strain MPS1, stronger effect = lower value
[11] = locus YDL101C, strain DUN1, stronger effect = lower value
[12] = locus YDL108W, strain KIN28, stronger effect = lower value
[13] = locus YDL132W, strain cdc53, stronger effect = lower value
[14] = locus YDL214C, strain PRR2, stronger effect = lower value
[15] = locus YDR052C, strain DBF4, stronger effect = lower value
[16] = locus YDR054C, strain cdc34, stronger effect = lower value
[17] = locus YDR226W, strain ADK1, stronger effect = lower value
[18] = locus YDR477W, strain SNF1, stronger effect = lower value
[19] = locus YER123W, strain YCK3, stronger effect = lower value
[20] = locus YER133W, strain GLC7, stronger effect = lower value
[21] = locus YFL009W, strain cdc4, stronger effect = lower value
[22] = locus YFL029C, strain CAK1, stronger effect = lower value
[23] = locus YFR003C, strain YPI1, stronger effect = lower value
[24] = locus YFR019W, strain FAB1, stronger effect = lower value
[25] = locus YFR028C, strain CDC14, stronger effect = lower value
[26] = locus YGR040W, strain KSS1, stronger effect = lower value
[27] = locus YGR052W, strain FMP48, stronger effect = lower value
[28] = locus YGR092W, strain DBF2, stronger effect = lower value
[29] = locus YHR030C, strain SLT2, stronger effect = lower value
[30] = locus YHR079C, strain IRE1, stronger effect = lower value
[31] = locus YHR082C, strain KSP1, stronger effect = lower value
[32] = locus YHR205W, strain SCH9, stronger effect = lower value
[33] = locus YIL147C, strain SLN1, stronger effect = lower value
[34] = locus YJL095W, strain BCK1, stronger effect = lower value
[35] = locus YJL128C, strain PBS2, stronger effect = lower value
[36] = locus YJL157C, strain FAR1, stronger effect = lower value
[37] = locus YJR016C, strain ILV3, stronger effect = lower value
[38] = locus YJR066W, strain TOR1 (second series), stronger effect = lower value
[39] = locus YJR066W, strain TOR1, stronger effect = lower value
[40] = locus YKL048C, strain ELM1, stronger effect = lower value
[41] = locus YKL067W, strain YNK1, stronger effect = lower value
[42] = locus YKL101W, strain HSL1, stronger effect = lower value
[43] = locus YKL193C, strain SDS22, stronger effect = lower value
[44] = locus YKL203C, strain TOR2, stronger effect = lower value
[45] = locus YLR113W, strain HOG1, stronger effect = lower value
[46] = locus YLR133W, strain CKI1, stronger effect = lower value
[47] = locus YLR403W, strain SFP1, stronger effect = lower value
[48] = locus YML070W, strain DAK1, stronger effect = lower value
[49] = locus YMR001C, strain CDC5, stronger effect = lower value
[50] = locus YMR205C, strain PFK2 (second series), stronger effect = lower value
[51] = locus YMR277W, strain FCP1, stronger effect = lower value
[52] = locus YNL006W, strain LST8, stronger effect = lower value
[53] = locus YNL020C, strain ARK1, stronger effect = lower value
[54] = locus YNL161W, strain CBK1, stronger effect = lower value
[55] = locus YNL183C, strain NPR1, stronger effect = lower value
[56] = locus YNL207W, strain RIO2, stronger effect = lower value
[57] = locus YNL222W, strain SSU72, stronger effect = lower value
[58] = locus YNL307C, strain MCK1 (second series), stronger effect = lower value
[59] = locus YOL078W, strain AVO1, stronger effect = lower value
[60] = locus YOL136C, strain PFK27, stronger effect = lower value
[61] = locus YOR061W, strain CKA2, stronger effect = lower value
[62] = locus YOR119C, strain RIO1, stronger effect = lower value
[63] = locus YOR231W, strain MKK1, stronger effect = lower value
[64] = locus YOR329C, strain SCD5, stronger effect = lower value
[65] = locus YPL031C, strain PHO85, stronger effect = lower value
[66] = locus YPL153C, strain RAD53, stronger effect = lower value
[67] = locus YPL204W, strain HRR25, stronger effect = lower value
[68] = locus YPL209C, strain IPL1, stronger effect = lower value
[69] = locus YPL256C, strain CLN2, stronger effect = lower value
[70] = locus YPR025C, strain CCL1, stronger effect = lower value
[71] = locus YPR106W, strain ISR1, stronger effect = lower value
[72] = locus YPR111W, strain DBF20, stronger effect = lower value
[73] = strain NNK1, stronger effect = lower value
[74] = strain TSCII, stronger effect = lower value

Measured: normalized growth

CCNC(=O)[C@H]1O[C@@H](n2cnc3c(N)ncnc32)C(O)[C@H]1O (stereo partly specified)
inactive: [1] 1 | locus YAL040C, strain CLN3, stronger effect = lower value 1.02 | locus YCL061C, strain MRC1 (second series), stronger effect = lower value 1 | [2] 1 | locus YDR363W, strain ESC2, stronger effect = lower value 1.03 | locus YER002W, strain NOP16, stronger effect = lower value 1.01 | [3] 1 | locus YNL175C, strain NOP13, stronger effect = lower value 1 | locus YNL197C, strain WHI3, stronger effect = lower value 1.01 | locus YNL224C, strain SQS1, stronger effect = lower value 0.992 | locus YOR083W, strain WHI5 (second series), stronger effect = lower value 1.04

Cc1nc(-c2ccc(S(=O)(=O)Nc3ccc(Br)cc3Cl)s2)cs1
active: [29] 0.575 | [45] 0.635 | [69] 0.672
inactive: [4] 0.936 | [5] 0.946 | [6] 0.953 | [7] 0.942 | [8] 0.959 | [9] 0.942 | [10] 0.957 | [11] 0.956 | [12] 0.961 | [13] 0.951 | [14] 0.888 | [15] 0.941 | [16] 0.928 | [17] 0.943 | [18] 0.858 | [19] 0.904 | [20] 0.867 | [21] 0.957 | [22] 0.953 | [23] 0.949 | [24] 0.923 | [25] 0.952 | [26] 0.868 | [27] 0.866 | [28] 0.877 | [30] 0.778 | [31] 0.943 | [32] 0.944 | [33] 0.957 | [34] 0.84 | [35] 0.89 | [36] 0.893 | [37] 0.94 | [38] 0.882 | [39] 0.93 | [40] 0.919 | [41] 0.883 | [42] 0.864 | [43] 0.942 | [44] 0.893 | [46] 0.888 | [47] 0.863 | [48] 0.856 | [49] 0.946 | [50] 0.907 | [51] 0.94 | [52] 0.937 | [53] 0.884 | [54] 0.946 | [55] 0.901 | [56] 0.925 | [57] 0.952 | [58] 0.891 | [59] 0.952 | [60] 0.852 | [61] 0.859 | [62] 0.938 | [63] 0.79 | [64] 0.946 | [65] 0.862 | [66] 0.893 | [67] 0.846 | [68] 0.942 | [70] 0.953 | [71] 0.943 | [72] 0.926 | [73] 0.926 | [74] 0.937

Cc1ccc(NS(=O)(=O)c2ccc(-c3csc(C)n3)s2)c(C)c1
active: [29] 0.647 | [45] 0.676 | [69] 0.715
inactive: [4] 0.977 | [5] 0.984 | [6] 0.979 | [7] 0.981 | [8] 0.983 | [9] 0.984 | [10] 0.98 | [11] 0.993 | [12] 0.972 | [13] 0.989 | [14] 0.904 | [15] 0.986 | [16] 0.975 | [17] 0.986 | [18] 0.885 | [19] 0.888 | [20] 0.883 | [21] 0.976 | [22] 0.979 | [23] 0.98 | [24] 0.934 | [25] 0.981 | [26] 0.895 | [27] 0.928 | [28] 0.913 | [30] 0.883 | [31] 0.976 | [32] 0.977 | [33] 0.982 | [34] 0.859 | [35] 0.943 | [36] 0.931 | [37] 0.983 | [38] 0.826 | [39] 0.936 | [40] 0.957 | [41] 0.898 | [42] 0.894 | [43] 0.985 | [44] 0.92 | [46] 0.902 | [47] 0.912 | [48] 0.856 | [49] 0.977 | [50] 0.915 | [51] 0.98 | [52] 0.978 | [53] 0.898 | [54] 0.982 | [55] 0.893 | [56] 0.975 | [57] 0.986 | [58] 0.887 | [59] 0.983 | [60] 0.915 | [61] 0.84 | [62] 0.93 | [63] 0.806 | [64] 0.98 | [65] 0.892 | [66] 0.937 | [67] 0.881 | [68] 0.982 | [70] 0.981 | [71] 0.988 | [72] 0.962 | [73] 0.974 | [74] 0.975

Cc1nc(-c2ccc(S(=O)(=O)N3CCN(c4ncnc5scc(-c6ccccc6)c45)CC3)s2)cs1
inactive: [1] 1.02 | locus YBR229C, strain ROT2, stronger effect = lower value 1 | locus YCL061C, strain MRC1, stronger effect = lower value 1.01 | [11] 1 | [2] 0.936 | locus YEL061C, strain CIN8, stronger effect = lower value 0.995 | locus YGR078C, strain PAC10, stronger effect = lower value 1.01 | [29] 1.04 | locus YHR087W, strain rtc3, stronger effect = lower value 1.02 | locus YJL187C, strain SWE1, stronger effect = lower value 1.02 | locus YJR043C, strain POL32, stronger effect = lower value 1.01 | [3] 1.02 | locus YLR039C, strain RIC1, stronger effect = lower value 1.03 | locus YLR058C, strain SHM2 (second series), stronger effect = lower value 1.01 | locus YLR085C, strain ARP6, stronger effect = lower value 1.05 | locus YLR262C, strain YPT6, stronger effect = lower value 1.02 | locus YML094W, strain GIM5, stronger effect = lower value 1.02 | locus YMR219W, strain ESC1, stronger effect = lower value 1.01 | locus YMR263W, strain SAP30, stronger effect = lower value 1.03 | locus YMR307W, strain GAS1, stronger effect = lower value 0.952 | locus YNL153C, strain GIM3, stronger effect = lower value 1 | locus YNL298W, strain CLA4 (second series), stronger effect = lower value 1.03 | locus YNL322C, strain KRE1, stronger effect = lower value 1.01 | locus YNR030W, strain Alg12, stronger effect = lower value 1.01 | locus YOL006C, strain TOP1, stronger effect = lower value 0.997 | locus YPL055C, strain LGE1, stronger effect = lower value 0.897 | locus YPL241C, strain CIN2, stronger effect = lower value 1.05 | locus YPR135W, strain CTF4, stronger effect = lower value 0.993

— PubChem BioAssay AID1159580 (chemical genetic matrix, 2015)
